According to article PMC4336329 (PLoS ONE, 2015):
Out of some 310,000 compounds screened, about 14,000 (4.5%) showed an effect of 50% or more. The effect is printed as a negative number. For the sample, strong results were picked, then their nearest neighbours and some compounds at random.

molecular target: human ether-à-go-go-related gene (hERG) potassium channel (human, UniProt Q12809); experiment: primary screen, population patch clamp on CHO cells stably expressing hERG; higher = less effect of the substance
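Note: peak tail current of the secondary pulse compared with the same well before compound.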

Sequence of human ether-à-go-go-related gene (hERG) potassium channel (Q12809 whole entry, looked up): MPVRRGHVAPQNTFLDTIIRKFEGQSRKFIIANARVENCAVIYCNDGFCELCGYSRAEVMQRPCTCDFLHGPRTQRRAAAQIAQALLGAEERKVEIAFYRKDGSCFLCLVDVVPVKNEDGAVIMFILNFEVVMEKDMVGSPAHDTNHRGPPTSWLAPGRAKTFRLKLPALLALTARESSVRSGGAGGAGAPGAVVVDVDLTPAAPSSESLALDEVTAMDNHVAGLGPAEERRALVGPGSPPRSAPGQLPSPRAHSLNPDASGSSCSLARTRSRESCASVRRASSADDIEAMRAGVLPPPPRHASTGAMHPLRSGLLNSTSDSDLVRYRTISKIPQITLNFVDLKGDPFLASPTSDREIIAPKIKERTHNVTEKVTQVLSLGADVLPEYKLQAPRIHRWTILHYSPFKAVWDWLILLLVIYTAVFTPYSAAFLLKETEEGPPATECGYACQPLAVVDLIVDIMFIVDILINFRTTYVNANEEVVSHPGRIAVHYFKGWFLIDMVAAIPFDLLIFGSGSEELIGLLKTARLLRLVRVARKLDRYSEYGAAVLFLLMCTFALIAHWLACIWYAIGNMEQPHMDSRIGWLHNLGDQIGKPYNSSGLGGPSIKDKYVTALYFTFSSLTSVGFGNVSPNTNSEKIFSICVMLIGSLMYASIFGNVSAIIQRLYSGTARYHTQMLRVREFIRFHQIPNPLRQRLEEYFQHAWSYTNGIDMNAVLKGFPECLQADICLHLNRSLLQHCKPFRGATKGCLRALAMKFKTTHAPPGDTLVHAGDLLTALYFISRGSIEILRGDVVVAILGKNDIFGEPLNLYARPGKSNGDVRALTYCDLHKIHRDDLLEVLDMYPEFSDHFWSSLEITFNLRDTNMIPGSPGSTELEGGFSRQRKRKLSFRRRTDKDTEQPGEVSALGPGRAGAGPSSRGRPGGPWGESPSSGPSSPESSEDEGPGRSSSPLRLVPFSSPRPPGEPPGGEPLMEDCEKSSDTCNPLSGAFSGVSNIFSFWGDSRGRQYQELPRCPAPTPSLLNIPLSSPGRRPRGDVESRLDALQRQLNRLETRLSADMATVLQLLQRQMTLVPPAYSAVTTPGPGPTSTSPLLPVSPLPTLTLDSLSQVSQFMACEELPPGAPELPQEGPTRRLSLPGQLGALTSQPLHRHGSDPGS

First: CN(C)C(CNC(=O)c1cccc(C(F)(F)F)c1)c1ccco1 (centres unmarked)
Second: Cc1ccc(S(=O)(=O)N(C)C)cc1NC(=O)COC(=O)CNC(=O)c1cccs1
The “hERG current change (%, negative = inhibition) at 10uM” value of the first is lower: -11.8% for the first, 14.5% for the second.

Going from `Nc1c(C(=O)O)cnc2nc(N3CCOCC3)nn12` to `Cc1ccc(S(=O)(=O)N2CCOCC2)cc1NC(=O)COC(=O)Cc1cccs1`, the “hERG current change (%, negative = inhibition) at 10uM” value falls from 21.7% to -62.8%.

First: Nc1c(C(=O)N2CCCC2)sc2nc(-c3ccccc3)ccc12
Second: NC(=O)c1sc2nc(-c3ccccc3)ccc2c1N
The “hERG current change (%, negative = inhibition) at 10uM” value of the first is lower: -70.7% for the first, 18.7% for the second.

Compared with `CC(C)OC(=O)c1sc2nc(-c3ccccc3)ccc2c1N`, `Cc1ccc(-c2n[nH]c(=O)c3ccccc23)cc1N` is lower in “hERG current change (%, negative = inhibition) at 10uM” value: 16.7% for the first, 5.75% for the second.

First: CCOc1ccc(NC(=O)C(CC(=O)O)Cc2ccccc2)cc1 (centres unmarked)
Second: CN(CC(=O)Nc1ccccc1Cl)C(=O)c1ccc(COc2ccccc2)cc1
The “hERG current change (%, negative = inhibition) at 10uM” value of the first is higher: 5.94% for the first, -12.9% for the second.

Going from `O=C(c1ccco1)N1CCC(c2nc3ccccc3[nH]2)CC1` to `Cc1ccc(-c2noc(C3CCCN(C(=O)c4ccccc4)C3)n2)o1` (centres unmarked), the “hERG current change (%, negative = inhibition) at 10uM” value falls from -5.9% to -13.1%.

Going from `CCCCCOc1ccc(CSC(=N)N)cc1[N+](=O)[O-].Cl` to `CCCCOc1ccc(CSC(=N)N)cc1[N+](=O)[O-].Cl`, the “hERG current change (%, negative = inhibition) at 10uM” value falls from -56.7% to -64.1%.

Going from `COc1ccc(CSC(=N)N)cc1[N+](=O)[O-].Cl` to `CCOc1ccc(CSC(=N)N)cc1[N+](=O)[O-].Cl`, the “hERG current change (%, negative = inhibition) at 10uM” value falls from -3.72% to -65.5%.

Going from `Cl.N=C(N)SCc1ccc(O)c([N+](=O)[O-])c1` to `CCOc1ccc(CSC(=N)N)cc1Cl.Cl`, the “hERG current change (%, negative = inhibition) at 10uM” value falls from -0.169% to -15.2%.

Compared with `CCCOc1ccc(CSC(=N)N)cc1C(=O)OC.Cl`, `COC(=O)c1cc(CSC(=N)N)ccc1OCCC(C)C.Cl` is lower in “hERG current change (%, negative = inhibition) at 10uM” value: -0.181% for the first, -3.46% for the second.

First: CCCCOc1ccc(CSC(=N)N)cc1Cl.Cl
Second: CCC(=O)OCC(=O)Nc1cc(S(=O)(=O)N(C)C)ccc1Cl
The “hERG current change (%, negative = inhibition) at 10uM” value of the first is lower: -21.9% for the first, 17.1% for the second.

Going from `COc1cccc(CNC(=O)c2ccc(Cl)c(S(=O)(=O)N3CCOCC3)c2)c1` to `O=C(COC(=O)c1cccs1)Nc1cc(S(=O)(=O)N2CCOCC2)ccc1Cl`, the “hERG current change (%, negative = inhibition) at 10uM” value falls from -19.5% to -35.5%.

First: COc1ccc(OC)c(S(=O)(=O)n2nnc3cc(Cl)ccc32)c1
Second: CCn1c(-c2cc(-c3cc(OC)ccc3OC)nc3ccccc23)n[nH]c1=S
The “hERG current change (%, negative = inhibition) at 10uM” value of the first is higher: 4.31% for the first, -10.3% for the second.

Going from `COc1ccc(NC(=O)c2ccccc2OCc2c(C)noc2C)cc1OC` to `COc1ccc(C(=O)N2CCCC(c3nc(-c4ccc(C)o4)no3)C2)cc1OC` (centres unmarked), the “hERG current change (%, negative = inhibition) at 10uM” value rises from -37.5% to -8.29%.

Compared with `CN(c1ccc(C(=O)N2CCN(Cc3ccccc3)CC2)cc1)S(=O)(=O)c1ccc(Cl)cc1`, `Cc1nc2c(C(=O)N3CCN(c4ccccn4)CC3)cnn2c(C)c1Cc1cccc(Cl)c1` is lower in “hERG current change (%, negative = inhibition) at 10uM” value: -24.9% for the first, -43.4% for the second.

First: Cc1cccc(C(=O)N2CCCC(c3nc(-c4ccc(C)o4)no3)C2)c1 (centres unmarked)
Second: Cc1ccc(-c2noc(C3CCCN(C(=O)c4cccc(Cl)c4)C3)n2)o1 (centres unmarked)
The “hERG current change (%, negative = inhibition) at 10uM” value of the first is higher: -27.7% for the first, -43.4% for the second.

First: Cc1ccc(-c2noc(C3CCCN(C(=O)c4ccccc4Br)C3)n2)o1 (centres unmarked)
Second: Cc1ccc(-c2noc(C3CCCN(C(=O)c4ccc(Cl)cc4)C3)n2)o1 (centres unmarked)
The “hERG current change (%, negative = inhibition) at 10uM” value of the first is higher: -42.6% for the first, -55.2% for the second.

First: CCOc1ccccc1NC(=O)N1CCCC(c2nc(-c3ccc(C)o3)no2)C1 (centres unmarked)
Second: CCOc1ccc(C(=O)N2CCCC(c3nc(-c4ccc(C)o4)no3)C2)cc1 (centres unmarked)
The “hERG current change (%, negative = inhibition) at 10uM” value of the first is higher: -52.5% for the first, -60.2% for the second.

Compared with `COc1cc(OC)cc(C(=O)N2CCCC(c3nc(-c4ccc(C)o4)no3)C2)c1` (centres unmarked), `Cc1ccc(-c2noc(C3CCCN(C(=O)c4ccc(C(C)(C)C)cc4)C3)n2)o1` (centres unmarked) is lower in “hERG current change (%, negative = inhibition) at 10uM” value: -9.35% for the first, -19.8% for the second.

Compared with `CCOc1ccc(C(=O)N2CCCC(c3nc(-c4cccs4)no3)C2)cc1` (centres unmarked), `Cc1ccc(-c2noc(C3CCCN(C(=O)c4cccc([N+](=O)[O-])c4)C3)n2)o1` (centres unmarked) is lower in “hERG current change (%, negative = inhibition) at 10uM” value: -46.9% for the first, -65% for the second.

Going from `COc1ccc(S(=O)(=O)N2CCCCCC2)cc1C(=O)OCC(=O)NC(C)(C)C` to `Cc1ccc(S(=O)(=O)N(C)C)cc1NC(=O)COC(=O)C1CCCC1`, the “hERG current change (%, negative = inhibition) at 10uM” value rises from -17.5% to 3.16%.

Compared with `O=C(NC1CCS(=O)(=O)C1)c1ccc(-c2ccc(Br)cc2)o1` (centres unmarked), `O=C(OCc1ccc(Br)cc1)c1ccncc1` is higher in “hERG current change (%, negative = inhibition) at 10uM” value: -20.9% for the first, 5.25% for the second.

First: O=C1CN(C(=O)N[C@@H](Cc2ccccc2)C(=O)N[C@@H](Cc2ccccc2)C(=O)O)c2ccccc2N1
Second: O=C(OCn1nnc2ccccc2c1=O)c1cc(-c2ccccc2)nc2ccccc12
The “hERG current change (%, negative = inhibition) at 10uM” value of the first is lower: 3.79% for the first, 6.74% for the second.

Going from `CCOc1cccc(OCCOCCNC(C)(C)C)c1.O=C(O)C(=O)O` to `Cc1ccc(OCCC(=O)OCC(=O)Nc2cc(S(=O)(=O)N(C)C)ccc2C)cc1`, the “hERG current change (%, negative = inhibition) at 10uM” value falls from 3.71% to -26.6%.

Going from `COn1c(=O)c(=O)n(OC)c2ccccc21` to `CCc1cc(C(=O)OC)c(NC(=O)C2CC(=O)NN2Cc2ccccc2)s1` (centres unmarked), the “hERG current change (%, negative = inhibition) at 10uM” value falls from -3.45% to -29.7%.

Going from `Cc1ccc(C)c(S(=O)(=O)N2CCCOC2CNC(=O)C(=O)NCc2ccco2)c1` (centres unmarked) to `Cc1ccc(NC(=O)COC(=O)Cc2cccs2)cc1S(=O)(=O)N1CCOCC1`, the “hERG current change (%, negative = inhibition) at 10uM” value falls from 11.6% to -23.5%.

Going from `CC(C)CCN1C(=O)c2ccccc2C1C(=O)NCc1cccnc1` (centres unmarked) to `O=C(CSc1ccc(Cl)cc1)NNC(=O)c1cccnc1`, the “hERG current change (%, negative = inhibition) at 10uM” value falls from -16.1% to -21%.

Compared with `Brc1cc(Br)c2ncnc(N3CCCCC3)c2c1`, `O=[n+]1c2c(n([O-])c3cc(Br)ccc31)CCC2` is higher in “hERG current change (%, negative = inhibition) at 10uM” value: -11.8% for the first, -2.98% for the second.

Going from `O=c1c2ccccc2nc(/C=C/c2ccccn2)n1-c1ccccc1` to `C(=C\c1ccncc1)/c1ccccc1`, the “hERG current change (%, negative = inhibition) at 10uM” value falls from 10.9% to -10.6%.

Compared with `COc1ccccc1NC(=O)CCCCCN1C(=O)c2cccc([N+](=O)[O-])c2C1=O`, `Cc1ccc(S(=O)(=O)NCC(=O)OCN2C(=O)c3ccccc3C2=O)cc1` is higher in “hERG current change (%, negative = inhibition) at 10uM” value: -39.2% for the first, 5.91% for the second.

Compared with `CCOc1ccccc1NC(=O)CN1CCN(C(=O)C2CCCO2)CC1` (centres unmarked), `CN(C)S(=O)(=O)c1ccc(Cl)c(NC(=O)CN2CCCC2)c1` is higher in “hERG current change (%, negative = inhibition) at 10uM” value: -10.6% for the first, 11.5% for the second.

Compared with `Cc1ccc(S(=O)(=O)N(C)C)cc1NC(=O)COC(=O)Cc1cccs1`, `Cc1ccc(S(=O)(=O)N(C)C)cc1NC(=O)COC(=O)Cc1ccsc1` is lower in “hERG current change (%, negative = inhibition) at 10uM” value: -74.5% for the first, -79% for the second.

Compared with `CCN(CC(=O)NCc1ccc(F)cc1)CC(=O)Nc1cc(S(=O)(=O)N(C)C)ccc1C`, `CN(CCC(=O)Nc1cc(S(=O)(=O)N(C)C)ccc1Cl)CC(=O)Nc1ccc(F)cc1` is higher in “hERG current change (%, negative = inhibition) at 10uM” value: -75.6% for the first, -50.1% for the second.

Going from `O=C(COC(=O)Cc1cccs1)Nc1cccc(S(=O)(=O)N2CCOCC2)c1` to `O=C(COC(=O)CCC(=O)c1cccs1)Nc1cc(S(=O)(=O)N2CCOCC2)ccc1Cl`, the “hERG current change (%, negative = inhibition) at 10uM” value falls from 0.0981% to -53.5%.

Going from `Cc1ccc(S(=O)(=O)N(C)C)cc1NC(=O)COC(=O)CCC(=O)c1cccs1` to `Cc1ccc(S(=O)(=O)N2CCOCC2)cc1NC(=O)COC(=O)CCC(=O)c1cccs1`, the “hERG current change (%, negative = inhibition) at 10uM” value rises from -21.8% to -13.8%.

Compared with `Cc1ccc(S(=O)(=O)N(C)C)cc1NC(=O)COC(=O)CSc1ccccc1`, `Cc1ccc(S(=O)(=O)N(C)C)cc1NC(=O)COC(=O)Cc1ccc(Br)cc1` is lower in “hERG current change (%, negative = inhibition) at 10uM” value: -21.3% for the first, -56.7% for the second.

First: CCN(CC(=O)NCc1ccc(F)cc1)CC(=O)Nc1ccc(S(=O)(=O)N2CCCC2)cc1
Second: CCN(CC(=O)NCc1ccc(F)cc1)CC(=O)Nc1ccccc1-c1ccccc1
The “hERG current change (%, negative = inhibition) at 10uM” value of the first is lower: -22.8% for the first, -16% for the second.

First: Cc1c(CC(=O)N[C@H](C(=O)O)C(C)C)c(=O)oc2cc3c(cc12)CCC(C)(C)O3
Second: Cc1ccc(S(=O)(=O)N(C)C)cc1NC(=O)COC(=O)C1CC1
The “hERG current change (%, negative = inhibition) at 10uM” value of the first is higher: 23.1% for the first, 16.2% for the second.

Going from `COCCCNC(=O)CNC(=S)N(Cc1ccccc1F)C1CCCCC1` to `Cc1ccccc1NC(=O)COC(=O)Cc1ccsc1`, the “hERG current change (%, negative = inhibition) at 10uM” value rises from 4.18% to 12.7%.

Compared with `Cc1nn(-c2ccccc2)c(Cl)c1/C=N/Nc1ccc(Cl)c(C(=O)O)c1`, `Cc1ccc(Nc2ccc(C(=O)O)cc2[N+](=O)[O-])cc1` is lower in “hERG current change (%, negative = inhibition) at 10uM” value: 21.3% for the first, 15.1% for the second.

First: Cc1ccc(C)c(NC(=O)COC(=O)Cc2ccsc2)c1
Second: Cc1ccc(S(=O)(=O)N(C)C)cc1NC(=O)COC(=O)C1CCN(S(=O)(=O)c2cccs2)CC1
The “hERG current change (%, negative = inhibition) at 10uM” value of the first is higher: 33.1% for the first, -81.9% for the second.

Compared with `Clc1ccc(-c2nnc(SCc3cn4ccsc4n3)n2CC2CCCO2)cc1` (centres unmarked), `CCCC(C)c1nnc(NC(=O)C2CC(=O)N(CCc3ccc(F)cc3)C2)s1` (centres unmarked) is lower in “hERG current change (%, negative = inhibition) at 10uM” value: -29.2% for the first, -30.1% for the second.

First: Cc1cccc2cc3c(N)c(C#N)sc3nc12
Second: Cc1cc(C)c(Nc2cc(S(=O)(=O)[O-])c(N)c3c2C(=O)c2ccccc2C3=O)c(C)c1.[Na+]
The “hERG current change (%, negative = inhibition) at 10uM” value of the first is higher: 21.5% for the first, 12% for the second.
